In the supplement of paper PMC10849652:
Of roughly 7,900 targets only a part is listed; those with a hit were picked by preference. About 0.6% of all pairs of compound and target were hits.

Key:
Assay in all cases: log2 fold change, soluble protein after heating vs DMSO (PISA); higher = thermal stabilisation; K562 cells, 10 uM, 30 min; active = over 0.2 and 3.5 SD of the protein, either way, in both replicates (recomputed)
[1] = compound: C#Cc1cccc(Nc2ncnc3cc(OCCOC)c(OCCOC)cc23)c1 [erlotinib]
Summary of the method: (§1)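 K562 cells at 2×10^6 cells/mL were treated with 10 μM compound for 30 min. Aliquots were heated for 3 min across 48°C-58°C, pooled, and extracted in PBS with 0.5% NP-40 at 4°C; soluble protein was the supernatant after 21,000xg for 90 min. Soluble protein was quantified by TMTpro 16plex LC-MS/MS with channel sums equalised, and reported as log2 fold change in thermal stability against DMSO controls, with values from duplicates.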

[2] = compound: C/C(=N\NC(=O)C1=CC(=CC=C1)S(=O)(=O)N2CCOCC2)/C3=C(C=CC(=C3)Cl)O
Summary of the method: as §1

[3] = compound: C1=CC(=C(C=C1Cl)C2=NC3=NC=CN=C3C(=N2)NC4=CC=NC=C4)F
Summary of the method: as §1

[4] = compound: C1=CC(=CC=C1C2=NC3=C(N2)C=C(C=C3)C(=O)N)OC4=CC=C(C=C4)Cl
Summary of the method: as §1

[5] = compound: C1=CC2=C(C=CC(=C2)/C=C\3/C(=O)NC(=NCC4=CC=CS4)S3)N=C1
Summary of the method: as §1

[6] = compound: C1=CC2=NC=CN=C2C=C1/C=C/3\C(=O)NC(=O)S3
Summary of the method: as §1

[7] = compound: C1=CC=C2C(=C1)C3=NNC4=CC=CC(=C43)C2=O
Summary of the method: as §1

[8] = compound: C1=CC=C(C=C1)C2=NC(=C(N2)C3=CC=NC=C3)C4=CC(=C(C=C4)Cl)O
Summary of the method: as §1

[9] = compound: C1CCN(C1)C(=O)NC2=CC=CC(=C2)NC3=NC=C(C(=N3)NCCC4=CN=CN4)Br
Summary of the method: as §1

[10] = compound: C1CN(CCC1(CC2=CC=C(C=C2)Cl)N)C3=NC=NC4=C3C=CN4
Summary of the method: as §1

Measured: log2 fold change

PSMB9 (UniProt P28065)
inactive: [1] -0.158 | [3] -0.116 | [4] 0.113 | [5] 0.174 | [6] -0.142 | [7] -0.006
active: [2] -0.633

POLR2G (UniProt P62487)
inactive: [1] -0.041 | [2] -0.011 | [3] -0.001 | [4] 0.025 | [5] -0.078 | [6] 0.044 | [8] 0.063 | [7] 0.014 | [9] -0.033 | [10] 0.071

PKM (UniProt P14618)
inactive: [1] 0.008 | [2] -0.005 | [3] 0.052 | [4] 0.003 | [5] 0.002 | [6] -0.003 | [8] -0.016 | [7] -0.011 | [9] -0.006 | [10] 0.029

PRG4 (UniProt Q92954)
inactive: [1] 0.002 | [2] -0.109 | [3] 0.011 | [4] -0.085 | [5] 0.15 | [6] 0.024 | [8] -0.139 | [7] -0.171 | [9] -0.143 | [10] 0.031

PTTG1IP (UniProt P53801)
inactive: [1] -0.011 | [2] -0.06 | [3] -0.039 | [4] -0.001 | [5] 0.026 | [6] 0.033 | [7] -0.082 | [9] 0.037 | [10] 0.01

PRPF31 (UniProt Q8WWY3)
inactive: [1] 0.105 | [2] 0.194 | [3] 0.05 | [4] 0 | [5] 0.217 | [6] 0 | [8] 0.027 | [7] 0.076 | [9] -0.067 | [10] 0.129

PRKAR1A (UniProt P10644)
inactive: [1] 0.078 | [2] -0.084 | [3] -0.037 | [4] -0.027 | [5] 0.116 | [6] 0.018 | [8] 0.066 | [7] 0.139 | [9] 0.128 | [10] -0.017

POLR2K (UniProt P53803)
inactive: [1] -0.081 | [2] 0.021 | [3] -0.037 | [4] 0.127 | [5] -0.017 | [6] 0.097 | [8] -0.1 | [7] -0.105 | [9] 0.005 | [10] 0.022

PRIM1 (UniProt P49642)
inactive: [1] 0.005 | [2] 0.011 | [3] -0.044 | [4] 0.049 | [5] -0.005 | [6] 0.027 | [8] -0.09 | [7] 0.061 | [9] -0.033 | [10] -0.074

PNPLA2 (UniProt Q96AD5)
inactive: [1] 0.017 | [2] 0.052 | [3] 0.007 | [4] -0.021 | [5] 0.045 | [6] 0.063 | [8] -0.015 | [7] -0.027 | [9] 0.101 | [10] -0.034

PEX11B (UniProt O96011)
inactive: [1] 0.016 | [2] 0.058 | [3] 0.162 | [4] -0.001 | [5] 0.056 | [6] 0.087 | [8] 0.142 | [7] -0.012 | [9] -0.097 | [10] 0.041

PDS5A (UniProt Q29RF7)
Chain of UniProt Q29RF7 (Q29RF7 whole entry, looked up): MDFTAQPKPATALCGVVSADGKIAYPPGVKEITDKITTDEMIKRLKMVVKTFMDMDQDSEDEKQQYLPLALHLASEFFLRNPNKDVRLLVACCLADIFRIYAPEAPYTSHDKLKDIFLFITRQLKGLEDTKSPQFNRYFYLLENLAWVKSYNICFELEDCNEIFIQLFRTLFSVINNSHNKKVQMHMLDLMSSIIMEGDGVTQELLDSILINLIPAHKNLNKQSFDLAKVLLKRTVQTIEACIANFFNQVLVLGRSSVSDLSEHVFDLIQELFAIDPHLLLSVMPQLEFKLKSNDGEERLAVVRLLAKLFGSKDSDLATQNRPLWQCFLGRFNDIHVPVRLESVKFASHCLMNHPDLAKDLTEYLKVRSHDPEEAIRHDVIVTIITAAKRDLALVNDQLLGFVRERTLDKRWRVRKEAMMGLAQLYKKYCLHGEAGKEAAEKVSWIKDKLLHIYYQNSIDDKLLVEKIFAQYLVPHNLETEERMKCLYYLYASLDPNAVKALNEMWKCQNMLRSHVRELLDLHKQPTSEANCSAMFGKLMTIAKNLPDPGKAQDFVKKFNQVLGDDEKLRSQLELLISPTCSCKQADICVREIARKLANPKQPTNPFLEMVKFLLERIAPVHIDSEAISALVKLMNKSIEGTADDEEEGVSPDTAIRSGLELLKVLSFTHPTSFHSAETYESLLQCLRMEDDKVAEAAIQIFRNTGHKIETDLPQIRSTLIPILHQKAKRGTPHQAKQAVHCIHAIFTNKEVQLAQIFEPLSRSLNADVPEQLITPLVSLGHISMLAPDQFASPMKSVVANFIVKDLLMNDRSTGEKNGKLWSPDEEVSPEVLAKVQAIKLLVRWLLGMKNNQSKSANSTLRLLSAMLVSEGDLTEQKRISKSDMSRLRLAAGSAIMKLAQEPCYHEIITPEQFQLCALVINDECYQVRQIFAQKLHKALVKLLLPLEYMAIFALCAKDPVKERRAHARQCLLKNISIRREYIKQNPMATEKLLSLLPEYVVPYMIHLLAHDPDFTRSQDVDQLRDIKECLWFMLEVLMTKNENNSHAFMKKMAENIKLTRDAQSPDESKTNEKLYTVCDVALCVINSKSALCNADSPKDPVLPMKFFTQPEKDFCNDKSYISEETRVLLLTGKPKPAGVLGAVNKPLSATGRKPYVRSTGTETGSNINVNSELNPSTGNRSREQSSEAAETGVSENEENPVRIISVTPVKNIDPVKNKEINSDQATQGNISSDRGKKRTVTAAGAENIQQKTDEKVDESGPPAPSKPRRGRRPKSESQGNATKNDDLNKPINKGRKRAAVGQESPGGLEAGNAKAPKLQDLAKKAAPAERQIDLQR
inactive: [1] 0.225 | [2] 0.132 | [3] 0.04 | [4] -0.227 | [5] 0.05 | [6] -0.176 | [8] 0.14 | [7] 0.108 | [9] -0.25 | [10] -0.267

POLR2M (UniProt Q6EEV4)
inactive: [1] -0.044 | [2] 0.096 | [3] 0.242 | [4] 0.223 | [5] -0.006 | [6] -0.001 | [7] -0.048 | [9] -0.041 | [10] 0.024

PTP4A2 (UniProt Q12974)
Chain of UniProt Q12974 (Q12974 whole entry, looked up): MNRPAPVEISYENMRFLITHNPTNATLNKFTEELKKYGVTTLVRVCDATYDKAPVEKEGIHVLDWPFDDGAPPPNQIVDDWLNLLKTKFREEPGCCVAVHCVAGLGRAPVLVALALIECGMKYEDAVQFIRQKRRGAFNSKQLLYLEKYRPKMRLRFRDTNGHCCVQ
inactive: [1] -0.054 | [2] 0.03 | [3] 0.134 | [4] 0.049 | [5] 0.018 | [6] -0.051 | [8] 0.205 | [7] -0.125 | [9] -0.029 | [10] -0.097

PLCG1 isoform 2 (UniProt P19174)
inactive: [1] 0.052 | [2] -0.054 | [3] -0.09 | [4] 0.067 | [5] 0.119 | [6] 0.029 | [8] 0.006 | [7] 0.017 | [9] 0.052 | [10] -0.06

PCNX1 (UniProt Q96RV3)
inactive: [3] 0.036 | [6] -0.006 | [9] -0.019 | [10] -0.041

PHRF1 (UniProt Q9P1Y6)
inactive: [1] -0.161 | [4] 0.082 | [8] 0.073

PRR14L (UniProt Q5THK1)
inactive: [2] -0.168 | [5] 0.16 | [7] -0.091 | [9] 0.166 | [10] -0.023

PCBP2 (UniProt F8VZX2)
inactive: [1] -0.014 | [4] -0.077 | [6] -0.019 | [8] -0.008

PSMA3 (UniProt G3V4X5)
inactive: [6] 0.051 | [8] 0.348

PI4K2B (UniProt Q8TCG2)
inactive: [1] -0.003 | [2] -0.008 | [4] 0.065 | [5] 0.004 | [6] 0.016 | [8] -0.019 | [7] -0.007 | [9] 0.048 | [10] -0.173

PRKX (UniProt P51817)
inactive: [1] 0.169 | [4] 0.035 | [6] 0

PPP2R5B (UniProt Q15173)
inactive: [1] -0.044 | [2] 0.039 | [4] -0.05 | [5] -0.003 | [6] 0.072 | [7] 0.124

PCID2 (UniProt Q5JVF3)
inactive: [1] 0.086 | [3] -0.088 | [4] -0.021 | [6] 0.028 | [8] -0.005 | [9] -0.086 | [10] -0.161

PTK2B (UniProt Q14289)
inactive: [1] 0.225 | [2] 0.063 | [4] 0.059 | [5] 0.048 | [6] 0.058 | [8] 0.008 | [7] -0.066 | [9] 0.025 | [10] 0.105

PMS2CL (UniProt Q68D20)
inactive: [3] 0.094 | [8] -0.023

PHC3 isoform 7 (UniProt Q8NDX5)
Chain of UniProt Q8NDX5 (Q8NDX5 whole entry, looked up): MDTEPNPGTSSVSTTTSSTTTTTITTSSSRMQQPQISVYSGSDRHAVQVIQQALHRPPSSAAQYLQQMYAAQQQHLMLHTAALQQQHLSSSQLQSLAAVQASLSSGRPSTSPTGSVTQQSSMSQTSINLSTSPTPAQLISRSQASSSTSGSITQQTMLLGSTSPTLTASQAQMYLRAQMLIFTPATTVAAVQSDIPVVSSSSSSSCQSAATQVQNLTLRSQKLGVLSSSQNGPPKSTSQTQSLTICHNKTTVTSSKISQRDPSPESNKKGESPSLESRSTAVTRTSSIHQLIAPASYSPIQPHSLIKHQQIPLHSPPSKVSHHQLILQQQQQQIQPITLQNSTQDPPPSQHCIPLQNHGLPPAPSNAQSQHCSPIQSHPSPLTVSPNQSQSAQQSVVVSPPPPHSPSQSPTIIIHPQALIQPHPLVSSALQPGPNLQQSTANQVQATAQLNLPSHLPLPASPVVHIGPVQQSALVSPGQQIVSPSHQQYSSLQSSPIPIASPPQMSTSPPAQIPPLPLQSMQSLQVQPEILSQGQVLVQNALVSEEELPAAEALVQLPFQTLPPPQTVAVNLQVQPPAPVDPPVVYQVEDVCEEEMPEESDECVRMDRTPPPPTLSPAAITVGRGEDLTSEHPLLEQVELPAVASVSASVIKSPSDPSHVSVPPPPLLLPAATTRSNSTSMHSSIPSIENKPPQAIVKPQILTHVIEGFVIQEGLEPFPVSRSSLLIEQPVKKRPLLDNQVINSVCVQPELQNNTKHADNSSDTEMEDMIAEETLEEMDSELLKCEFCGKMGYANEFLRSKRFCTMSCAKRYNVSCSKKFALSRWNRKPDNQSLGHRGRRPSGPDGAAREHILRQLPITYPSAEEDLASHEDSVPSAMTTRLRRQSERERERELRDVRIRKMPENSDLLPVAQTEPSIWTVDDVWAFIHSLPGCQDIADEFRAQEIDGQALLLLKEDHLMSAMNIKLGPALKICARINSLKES
inactive: [1] 0.08 | [3] 0.24 | [4] -0.002 | [6] 0.174

PSD3 (UniProt Q9NYI0)
Chain of UniProt Q9NYI0 (Q9NYI0 whole entry, looked up): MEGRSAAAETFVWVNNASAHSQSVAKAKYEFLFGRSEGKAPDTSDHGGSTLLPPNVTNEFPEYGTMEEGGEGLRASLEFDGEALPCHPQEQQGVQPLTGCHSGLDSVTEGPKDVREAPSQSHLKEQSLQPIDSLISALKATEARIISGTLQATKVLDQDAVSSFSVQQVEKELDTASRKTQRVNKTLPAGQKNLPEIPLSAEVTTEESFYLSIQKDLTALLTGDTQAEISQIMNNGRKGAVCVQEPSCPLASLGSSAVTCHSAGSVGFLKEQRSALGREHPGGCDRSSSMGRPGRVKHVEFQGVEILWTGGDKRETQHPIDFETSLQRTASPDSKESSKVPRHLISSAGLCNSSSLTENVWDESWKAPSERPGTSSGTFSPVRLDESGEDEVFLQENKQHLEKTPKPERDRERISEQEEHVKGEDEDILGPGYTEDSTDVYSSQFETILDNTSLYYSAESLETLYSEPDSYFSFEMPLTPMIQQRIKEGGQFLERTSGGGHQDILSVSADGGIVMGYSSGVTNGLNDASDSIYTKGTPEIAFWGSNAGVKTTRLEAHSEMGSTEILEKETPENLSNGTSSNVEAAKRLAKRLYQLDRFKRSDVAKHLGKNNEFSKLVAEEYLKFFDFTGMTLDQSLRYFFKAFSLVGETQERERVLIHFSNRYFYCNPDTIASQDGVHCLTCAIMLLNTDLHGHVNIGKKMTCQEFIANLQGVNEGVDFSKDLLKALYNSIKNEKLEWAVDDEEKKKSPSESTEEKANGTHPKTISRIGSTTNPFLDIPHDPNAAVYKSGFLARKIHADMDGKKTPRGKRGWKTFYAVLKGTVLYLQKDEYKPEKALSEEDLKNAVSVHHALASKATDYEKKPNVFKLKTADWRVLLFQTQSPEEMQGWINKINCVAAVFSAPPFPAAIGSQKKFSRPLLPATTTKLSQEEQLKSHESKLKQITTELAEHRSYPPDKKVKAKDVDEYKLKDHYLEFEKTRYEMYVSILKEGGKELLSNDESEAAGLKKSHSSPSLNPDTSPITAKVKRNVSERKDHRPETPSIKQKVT
inactive: [2] -0.022 | [5] 0.1 | [8] -0.001 | [7] 0.018

PAN2 (UniProt Q504Q3)
inactive: [6] 0.044

PSMC3 (UniProt E9PLG2)
inactive: [3] -0.437 | [6] 0.151 | [9] 0.27 | [10] -0.045

PSMA3 (UniProt H0YJ03)
inactive: [5] 0.095 | [8] -0.065 | [7] -0.006 | [9] -0.027 | [10] 0.2
active: [2] -0.698

PUF60 isoform 2 (UniProt Q9UHX1)
inactive: [2] 0.242 | [5] -0.242 | [6] 0.086 | [8] 0.05 | [7] 0.046 | [9] -0.148 | [10] -0.148

PDE4DIP (UniProt E9PS60)
inactive: [1] 0.086 | [4] -0.175

PCF11 (UniProt O94913)
Chain of UniProt O94913 (O94913 whole entry, looked up): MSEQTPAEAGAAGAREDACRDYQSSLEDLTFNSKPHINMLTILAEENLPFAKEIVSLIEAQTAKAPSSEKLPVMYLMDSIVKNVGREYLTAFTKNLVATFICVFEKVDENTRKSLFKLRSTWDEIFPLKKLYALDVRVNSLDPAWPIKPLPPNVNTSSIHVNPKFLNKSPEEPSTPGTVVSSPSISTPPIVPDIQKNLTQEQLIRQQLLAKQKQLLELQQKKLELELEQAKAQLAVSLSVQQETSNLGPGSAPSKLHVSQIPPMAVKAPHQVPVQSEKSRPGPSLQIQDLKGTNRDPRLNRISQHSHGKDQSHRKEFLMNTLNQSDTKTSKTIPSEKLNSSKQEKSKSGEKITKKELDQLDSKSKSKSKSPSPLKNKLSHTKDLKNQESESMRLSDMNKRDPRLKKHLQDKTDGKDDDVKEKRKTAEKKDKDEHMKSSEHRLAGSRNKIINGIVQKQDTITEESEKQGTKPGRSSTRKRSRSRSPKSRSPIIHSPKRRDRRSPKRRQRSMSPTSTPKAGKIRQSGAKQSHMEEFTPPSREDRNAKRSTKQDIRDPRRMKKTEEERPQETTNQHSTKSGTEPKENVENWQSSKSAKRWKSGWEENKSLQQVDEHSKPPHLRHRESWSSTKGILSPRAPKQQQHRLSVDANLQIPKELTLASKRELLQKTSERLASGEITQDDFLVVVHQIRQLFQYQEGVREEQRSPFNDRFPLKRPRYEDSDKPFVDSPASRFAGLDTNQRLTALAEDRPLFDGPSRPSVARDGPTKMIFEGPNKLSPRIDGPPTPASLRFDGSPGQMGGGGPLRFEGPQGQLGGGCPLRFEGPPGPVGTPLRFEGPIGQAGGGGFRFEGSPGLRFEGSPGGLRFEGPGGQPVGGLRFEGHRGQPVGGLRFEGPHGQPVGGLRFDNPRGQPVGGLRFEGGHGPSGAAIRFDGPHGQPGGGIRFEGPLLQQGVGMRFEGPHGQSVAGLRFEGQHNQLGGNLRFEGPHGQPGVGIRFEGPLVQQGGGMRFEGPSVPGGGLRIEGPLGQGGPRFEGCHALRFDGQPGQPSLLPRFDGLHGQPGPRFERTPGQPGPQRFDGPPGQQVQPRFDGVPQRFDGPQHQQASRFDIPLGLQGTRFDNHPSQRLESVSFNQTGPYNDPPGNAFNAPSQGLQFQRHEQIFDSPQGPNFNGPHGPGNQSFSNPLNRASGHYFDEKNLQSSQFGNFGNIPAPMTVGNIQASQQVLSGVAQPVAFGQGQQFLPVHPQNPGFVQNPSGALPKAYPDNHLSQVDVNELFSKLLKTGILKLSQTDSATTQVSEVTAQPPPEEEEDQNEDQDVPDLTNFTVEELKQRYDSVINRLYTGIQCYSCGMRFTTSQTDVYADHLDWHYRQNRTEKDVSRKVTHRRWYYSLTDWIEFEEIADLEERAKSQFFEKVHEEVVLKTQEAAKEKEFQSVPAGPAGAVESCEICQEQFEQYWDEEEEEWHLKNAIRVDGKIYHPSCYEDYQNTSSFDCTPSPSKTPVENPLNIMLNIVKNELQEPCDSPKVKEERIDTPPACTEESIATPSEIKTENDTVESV
inactive: [2] 0.04 | [5] -0.082 | [6] 0.111 | [8] -0.191 | [7] 0.083

POGZ (UniProt Q7Z3K3)
inactive: [1] 0.006 | [2] 0.085 | [3] 0.044 | [4] 0.033 | [5] -0.172 | [8] 0.023 | [7] 0.082 | [9] 0.026 | [10] 0.115

PTP4A3 (UniProt O75365)
inactive: [6] -0.041
